# High-throughput results: PubChem BioAssay, The Scripps Research Institute Molecular Screening Center
# TEAD-YAP inh: TEAD-YAP interaction inhibition. HEK-TIYL cells, TEAD-Gal4/YAP UAS-luciferase luminescence. inhibition, % at 9.12 µM. 640,000 compounds, 1.4% hits; in the data active = inhibition above about 32%
# MITF inh: inhibitors of human MITF | AlphaScreen MITF homodimerization, bead proximity signal | O75030 | inhibition, % at 2.6 µM | 650,000 compounds, 0.91% hits | AID 1259374; in the data active = inhibition above about 50%
# FBW7 act: human FBW7 E3 ligase activation, primary screen; Q969H0; 650,000 compounds, 0.13% hits; AID 1259310; AlphaScreen FBW7–phospho-cyclin E peptide binding, activator screen; normalized activity (activation), % at 26.1 µM; in the data active = normalized activity above about 1.9%;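 also: purified mutant Fbw7 with reduced substrate affinity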
# GPR151 activ: activates the human receptor GPR151. Q8TDV0. PathHunter beta-arrestin GPR151 cells, luminescence. activation, % at 11.2 µM. 650,000 compounds, 1% hits. AID 1508602; in the data active = activation above about 4.9%
# Hits are given with their value; . = inactive; / = no result shown; ! = a repeat was not active. A selection: hits, their analogues and other compounds. The true share with any hit is near 3.4%.
SMILES,TEAD-YAP inh,MITF inh,FBW7 act,GPR151 activ
CN1CCN(C(=O)c2cc(-c3ccc(Br)cc3)on2)CC1,.,.,.,.
COc1ccc(-c2nc(Nc3cc(OC)c(OC)c(OC)c3)nc(OC)n2)cc1,45,.,.,.
c1ccc2[nH]c(CNc3ncnc4nc(Nc5cnccn5)[nH]c34)nc2c1,.,.,.,.
CC(=O)Nc1ccc(NC(=O)c2ccc(F)cc2)nc1,.,.,.,.
CCc1ccc(C2=CC(c3ccc(OC)c(OC)c3)n3ncnc3N2)cc1 (configuration not stated),33,.,.,.
COc1ccc(-c2cc(C(F)(F)F)n3nc(C(=O)Nc4cccc(C)c4Cl)c(Cl)c3n2)cc1OC,.,.,.,.
CCN(CC)C(=O)C1CCCN(c2ccc(-n3cc(CC(=O)NCc4ccccc4)c4ccccc43)nn2)C1 (configuration not stated),.,.,.,.
CCN1C(=O)/C(=C2\C=Cc3ccccc3N2CC)SC1=S,.,.,.,.
CC(=O)NC1=NC(=O)/C(=C\c2ccc(I)o2)S1,.,75.0,.,.
OCCN1CCN(Cc2c3ccccc3cc3ccccc23)CC1,.,.,.,.
CCOc1ccc(Cl)cc1S(=O)(=O)Nc1ccccc1,.,.,.,.
Cc1ccc(Cl)cc1NC(=O)CN1C(=O)NC(CC(C)C)C1=O (configuration not stated),.,.,.,.
Nc1ccc(OCc2ccccc2Cl)cc1,72,.,.,.
CCC(=O)Nc1nc2c(s1)C(=O)CC(c1ccccc1)C2 (configuration not stated),52.1,.,.,.
CC(C)(C)C(=O)Nc1nnc(SCC(=O)NO)s1,.,.,.,.
CCCCNC(=O)/C(=C\c1cccc([N+](=O)[O-])c1)NC(=O)c1ccc(C)cc1,.,.,.,.
COc1ccc(-c2cc(=O)c3c(O)cc(O)cc3o2)cc1,53!,.,.,.
CN(C)CCNS(=O)(=O)c1ccc(Sc2nnnn2-c2ccccc2)c([N+](=O)[O-])c1,84,.,.,.
Oc1c(CN2CCC(Cc3ccccc3)CC2)cc(Cl)c2cccnc12,60,60,.,.
CC(C)(C)OC(=O)NC(CCNC=C1C(=O)OC(C)(C)OC1=O)C(=O)O (configuration not stated),.,71,.,.
CCn1c(-c2ccc(Cl)cc2)csc1=Nc1ccc(NC(C)=O)cc1,80,.,.,.
Cc1cc(NC(=O)CSc2nc3ccccc3c(=O)n2CCCC(=O)NCCc2ccccc2)n[nH]1,.,.,.,.
CCC(=O)Oc1ccc2c(c1)O/C(=C\c1cccc(OC)c1)C2=O,87.0,.,.,.
CCc1ccc(C2=CC(c3cc(OC)c(OC)c(OC)c3)n3nnnc3N2)cc1 (configuration not stated),56,.,.,.
CSc1ccc(CN2CCN(C(=O)c3ccccc3F)CC2)cc1,.,.,.,.
SMILES,TEAD-YAP inh,MITF inh,FBW7 act,GPR151 activ
c1ccc(CCN2CCN(c3ccc4cccc(-c5cncnc5)c4n3)CC2)nc1,.,.,.,.
O=C(NCCOc1cccnc1)c1ccc(-n2cc(NC(=O)c3ccoc3)cn2)cc1,52.4,.,.,.
Cn1cc(CCCC(=O)N2CCCCC2)c2ccccc21,.,.,.,.
CCc1cccc(CC)c1NC(=O)CSc1nncn1N,.,.,.,.
Cc1cnc(Nc2cccc(N(C)C)c2)nc1NCCN(C(C)C)C(C)C,.,.,.,.
O=C(NNC1OC(CO)C(O)C1O)c1ccccc1O (configuration not stated),.,.,.,.
CCN1CCN(C(c2cccs2)C(C)NC(=O)c2ccc(OC)c(OC)c2)CC1 (configuration not stated),.,.,.,.
CCC1=NN2C(=N)/C(=C\c3ccc(SCc4ccco4)o3)C(=O)N=C2S1,.,86,.,.
Cc1nc2ncnn2c(NCCc2ccccc2)c1C,42,.,.,.
COc1cccc(Nc2nnc(Cc3ccccc3Cl)c(=O)[nH]2)c1,46,.,.,.
CSc1ccc(C(Nc2ccccn2)c2ccc3ccc(C)nc3c2O)cc1 (configuration not stated),.,.,.,.
COc1cccc(C2Oc3c(OC)cccc3C3CC(c4ccc(C)o4)=NN32)c1 (configuration not stated),37.6,.,.,.
Cc1ccc(S(=O)(=O)NCc2ccccc2)cc1,/,.,.,.
CC(C)CNc1ncnc2ccc(Br)cc12,42,.,.,.
